This note sets out measurements from PubChem BioAssay (EPA / NIEHS).

Several values for one entry are separate records, joined by “and”; a condition that tells them apart may be missing. Identical values can stand only once. The source holds several records for some structures; these can differ, active in one and inactive in another. Activity calls are given as the source filed them. The calls were made as follows: active = hit-call score of the fitted dose curve at least 0.9, where 1 is the maximum; inactive = score below 0.9.

Read-out in this assay: Interleukin-8 (IL8), CXCL8 (gene 3576)
As to the kind of experiment: BSK_CASM3C_IL8: BioMAP Diversity Plus: CASM3C Assay for Interleukin-8 (IL8) Biomarker Activity (AID 2283042).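 Also: IL-8 protein level quantified by ELISA.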 To be noted: primary human coronary artery smooth muscle cells; actives raise or lower the signal.
With `C=C(C)C(=O)OCC(F)(F)C(F)(F)C(F)(F)C(F)(F)C(F)(F)C(F)(F)C(F)(F)F`, the outcome was inactive.
Take `Nc1ccc([N+](=O)[O-])cc1O`: the outcome was inactive.
Consider `FC(F)(F)C(F)(F)C(F)(F)C(F)(F)C(F)(F)C(F)(F)CCS`, for which the outcome was inactive.
`O=S(=O)(OCC(F)F)C(F)(F)F`: the result was inactive.
The same measure, in the same setting: the entry for `Cc1ccc(S(=O)(=O)OCC(F)(F)C(F)(F)C(F)(F)C(F)(F)C(F)(F)C(F)F)cc1` is “inactive”.
Same read-out and setting: the entry for `N=C(N)C(F)(F)C(F)(F)C(F)(F)C(F)(F)C(F)(F)C(F)(F)C(F)(F)F` is “inactive”; for `CCCCOCCOCCOC(=O)CCCCC(=O)OCCOCCOCCCC` it is “inactive”.
`OCCCC(F)(F)C(F)(F)C(F)(F)C(F)(F)C(F)(F)C(F)(F)C(F)(F)F`: the concentration at half-maximal activity (AC50) is 49 µM (active) and the outcome was inactive.
Turning to `FC(F)(F)C(F)(F)C(F)(F)C(F)(F)CCI`, the result was inactive.
On the same count and under the same terms, with `FC(F)(F)C(F)(F)C(F)(F)C(F)(F)C(F)(F)C(F)(F)C(F)(F)C(F)(F)F` the entry was “inactive”; with `FC(F)(Br)C(F)(F)C(F)(F)C(F)(F)C(F)(F)C(F)(F)Br`, “inactive”; with `FC1CC(F)(F)C(F)(F)C1(F)F` (configuration not stated), “inactive”.
Take `FC(F)(I)C(F)(F)C(F)(F)C(F)(F)I`: the AC50 was 47.5 µM (active) and 48.2 µM (active); the outcome was inactive.
As to `OCC(F)(F)C(F)(F)C(F)(F)C(F)F`, the result was inactive.
Still for that read-out and setting: with `C=CC(=O)OCC(F)(F)C(F)(F)C(F)(F)C(F)(F)COC(=O)C=C` the entry was “inactive”; with `C=C(C)C(=O)OCC(F)(F)C(F)(F)C(F)(F)F`, “inactive”; with `CCCCCCOC(=O)c1ccccc1O`, “inactive”.
The same measure, in the same setting: the entry for `FC(F)(F)C(F)(F)CNCC(F)(F)C(F)(F)F` is “inactive”.
Consider `O=C(O)C(F)(F)C(F)(F)C(F)(F)C(F)(F)C(F)(F)C(F)(F)C(F)(F)C(F)(F)C(F)(F)C(F)F`, for which the result was inactive.
On the same count and under the same terms, the entry for `C=CC(F)(F)C(F)(F)C(F)(F)C(F)(F)C(F)(F)C(F)(F)C(F)(F)C(F)(F)C=C` is “inactive”; for `O=C(Cl)C(F)(F)C(F)(F)C(F)(F)C(F)(F)C(F)(F)C(F)(F)C(F)(F)C(F)(F)F` it is “inactive”; for `O=C(O)C(F)(F)C(F)(F)C(F)(F)C(F)(F)C(F)(F)C(F)(F)C(F)(F)C(F)(F)Cl` it is “inactive”.
Consider `O=P(O)(O)OCCC(F)(F)C(F)(F)C(F)(F)C(F)(F)C(F)(F)C(F)(F)F`, for which the result was inactive.
Take `C#C[C@]1(O)CC[C@H]2[C@@H]3CCc4cc(OC)ccc4[C@H]3CC[C@@]21C`: the outcome was inactive.
Same read-out and setting: the entry for `CCCCC(CC)COP(=O)(O)OCC(CC)CCCC` (configuration not stated) is “inactive”; for `O=C(O)C(F)(F)C(F)(F)C(F)(F)C(F)(F)C(F)(F)C(F)(F)C(F)(F)C(F)(F)C(F)(F)C(F)(F)C(F)(F)C(F)(F)F` it is “inactive”; for `C=C(C)C(=O)OCCC(F)(F)C(F)(F)C(F)(F)C(F)(F)C(F)(C(F)(F)F)C(F)(F)F` it is “inactive”.
Consider `O=C(O)C(F)(F)C(F)(F)C(F)(F)C(F)(F)C(F)(F)C(F)(F)C(F)(F)C(F)(F)C(F)(F)C(F)(F)C(F)(F)C(F)(F)C(F)(F)F`, for which the result was inactive.
On the same count and under the same terms, with `O=C(O)C(F)(OC(F)(F)C(F)(OC(F)(F)C(F)(F)C(F)(F)F)C(F)(F)F)C(F)(F)F` (configuration not stated) the entry was “inactive”; with `CC(C)(C)C(=O)CC(=O)C(F)(F)C(F)(F)C(F)(F)F`, “inactive”; with `CCCCCCCCC(F)(F)C(F)(F)C(F)(F)C(F)(F)C(F)(F)C(F)(F)F`, “inactive”.
Regarding `CCCCCCCCCCCCCCCC[N+](C)(C)Cc1ccccc1`, the half-maximal activity concentration (AC50) is 4.79 µM (active).
Consider `C=CC/C=C/C/C=C/C/C=C/C`, for which the result was inactive.
As for `O=C(O)C(F)(OC(F)(F)C(F)(OC(F)(F)C(F)(OC(F)(F)C(F)(F)C(F)(F)F)C(F)(F)F)C(F)(F)F)C(F)(F)F` (configuration not stated), the result was inactive.
For the compound `CS(C)(=O)=O`, the outcome was inactive.
